Data on 40 sequences can be found in article PMC12820563, “FoxP3 forms a head-to-head dimer in vivo and stabilizes its multimerization on adjacent microsatellites”.

Over roughly 16,000 sequences, “rpm ratio (pull-down/input)” has its median near 0.94; the highest 2% begin near 1.7. The sample as a whole holds a higher share of the highest values than the screen did.

The assay concerns the target T1, MBP-FoxP1dN (Mus musculus, UniProt P58462 326-579).
T1 sequence: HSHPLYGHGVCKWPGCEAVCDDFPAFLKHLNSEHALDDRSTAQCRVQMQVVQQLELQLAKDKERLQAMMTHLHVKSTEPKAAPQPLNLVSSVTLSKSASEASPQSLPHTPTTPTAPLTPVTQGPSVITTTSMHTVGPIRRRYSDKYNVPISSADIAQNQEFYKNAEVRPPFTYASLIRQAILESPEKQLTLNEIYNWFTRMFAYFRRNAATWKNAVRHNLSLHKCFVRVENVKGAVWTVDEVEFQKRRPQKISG
Put plainly: PD-seq (MBP pull-down with sequencing); 20 mM Tris-HCl pH 7.5, 100 mM NaCl, 1.5 mM MgCl2, 0.4 uM protein, 0.1 uM dsDNA library, 30 min, room temperature, amylose pull-down; high values mean tight binding. Particulars: protein: recombinant; tags: His6-MBP; chain copies: 2; dsDNA, one strand shown. Summed up:
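Binding is the reads-per-million enrichment of pull-down relative to input, pooled across replicates. For this, 0.4 µM His6-MBP-tagged mouse FoxP3 or FoxP1 fragment lacking the N-terminus, made in E. coli, was incubated with 0.1 µM Klenow-filled double-stranded degenerate DNA library for 30 min at room temperature in Tris pH 7.5 buffer with NaCl and MgCl2. Complexes bound to amylose resin were washed three times before proteinase K released the DNA for PCR barcoding and Illumina sequencing.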
As for “GATGATTGTTCTCCCAGCTGATGAATTTTTTTCCTCGAGTAAACAAATTTTCCTAATCTTTCTGTTCAAGCGCCATCTAC”, the binding signal is 0.754 RPM ratio (pull-down/input). With “GATGATTGTTCTCCCAGCTGATGAATTATCGGTATCGAGTAAACAAATTTTCCTAATCTTTCTGTTCAAGCGCCATCTAC”, the binding signal was 1.02 RPM ratio (pull-down/input). The value for “GATGATTGTTCTCCCAGCTGATGAATTCGCCCGTTCGAGTAAACAAATTTTCCTAATCTTTCTGTTCAAGCGCCATCTAC” was 0.826 RPM ratio (pull-down/input). As for “GATGATTGTTCTCCCAGCTGATGAATTCCGAGAGTCGAGTAAACAAATTTTCCTAATCTTTCTGTTCAAGCGCCATCTAC”, the figure is 0.749 RPM ratio (pull-down/input); as for “GATGATTGTTCTCCCAGCTGATGAATTGTGAAGCTCGAGTAAACAAATTTTCCTAATCTTTCTGTTCAAGCGCCATCTAC”, 0.905 RPM ratio (pull-down/input). As for “GATGATTGTTCTCCCAGCTGATGAATTATTGACATCGAGTAAACAAATTTTCCTAATCTTTCTGTTCAAGCGCCATCTAC”, the figure is 2 RPM ratio (pull-down/input).

With “GATGATTGTTCTCCCAGCTGATGAATTAGTATTATCGAGTAAACAAATTTTCCTAATCTTTCTGTTCAAGCGCCATCTAC”, the binding signal is 1.75 RPM ratio (pull-down/input).

Turning to “GATGATTGTTCTCCCAGCTGATGAATTACTATCATCGAGTAAACAAATTTTCCTAATCTTTCTGTTCAAGCGCCATCTAC”, the binding signal was 1.28 RPM ratio (pull-down/input). As for “GATGATTGTTCTCCCAGCTGATGAATTAGATTTATCGAGTAAACAAATTTTCCTAATCTTTCTGTTCAAGCGCCATCTAC”, the figure is 1.13 RPM ratio (pull-down/input). As for “GATGATTGTTCTCCCAGCTGATGAATTTTTGATATCGAGTAAACAAATTTTCCTAATCTTTCTGTTCAAGCGCCATCTAC”, the figure is 1.17 RPM ratio (pull-down/input); as for “GATGATTGTTCTCCCAGCTGATGAATTCTAATTGTCGAGTAAACAAATTTTCCTAATCTTTCTGTTCAAGCGCCATCTAC”, 1.29 RPM ratio (pull-down/input). The value for “GATGATTGTTCTCCCAGCTGATGAATTGTTTTCGTCGAGTAAACAAATTTTCCTAATCTTTCTGTTCAAGCGCCATCTAC” was 2.02 RPM ratio (pull-down/input); that for “GATGATTGTTCTCCCAGCTGATGAATTGTACCACTCGAGTAAACAAATTTTCCTAATCTTTCTGTTCAAGCGCCATCTAC” was 0.996 RPM ratio (pull-down/input).

Consider “GATGATTGTTCTCCCAGCTGATGAATTTGACTATTCGAGTAAACAAATTTTCCTAATCTTTCTGTTCAAGCGCCATCTAC”, for which the binding signal was 0.903 RPM ratio (pull-down/input).

For the sequence “GATGATTGTTCTCCCAGCTGATGAATTGAAATTATCGAGTAAACAAATTTTCCTAATCTTTCTGTTCAAGCGCCATCTAC”, the binding signal was 1.01 RPM ratio (pull-down/input). Regarding “GATGATTGTTCTCCCAGCTGATGAATTGTGTGTTTCGAGTAAACAAATTTTCCTAATCTTTCTGTTCAAGCGCCATCTAC”, the binding signal is 1.57 RPM ratio (pull-down/input). The value for “GATGATTGTTCTCCCAGCTGATGAATTCGATCATTCGAGTAAACAAATTTTCCTAATCTTTCTGTTCAAGCGCCATCTAC” was 0.949 RPM ratio (pull-down/input); that for “GATGATTGTTCTCCCAGCTGATGAATTTGGGTAATCGAGTAAACAAATTTTCCTAATCTTTCTGTTCAAGCGCCATCTAC” was 1.27 RPM ratio (pull-down/input). Regarding “GATGATTGTTCTCCCAGCTGATGAATTATTGCTTTCGAGTAAACAAATTTTCCTAATCTTTCTGTTCAAGCGCCATCTAC”, the binding signal was 1.74 RPM ratio (pull-down/input). As for “GATGATTGTTCTCCCAGCTGATGAATTGTATTACTCGAGTAAACAAATTTTCCTAATCTTTCTGTTCAAGCGCCATCTAC”, the figure is 1.24 RPM ratio (pull-down/input); as for “GATGATTGTTCTCCCAGCTGATGAATTCTATTTATCGAGTAAACAAATTTTCCTAATCTTTCTGTTCAAGCGCCATCTAC”, 2.58 RPM ratio (pull-down/input).

As to “GATGATTGTTCTCCCAGCTGATGAATTCTTTGATTCGAGTAAACAAATTTTCCTAATCTTTCTGTTCAAGCGCCATCTAC”, the binding signal is 0.885 RPM ratio (pull-down/input). As for “GATGATTGTTCTCCCAGCTGATGAATTTTTATATTCGAGTAAACAAATTTTCCTAATCTTTCTGTTCAAGCGCCATCTAC”, the figure is 1.1 RPM ratio (pull-down/input); as for “GATGATTGTTCTCCCAGCTGATGAATTCACCGGTTCGAGTAAACAAATTTTCCTAATCTTTCTGTTCAAGCGCCATCTAC”, 0.877 RPM ratio (pull-down/input); as for “GATGATTGTTCTCCCAGCTGATGAATTTGCGATATCGAGTAAACAAATTTTCCTAATCTTTCTGTTCAAGCGCCATCTAC”, 1.19 RPM ratio (pull-down/input). As for “GATGATTGTTCTCCCAGCTGATGAATTATTGAGCTCGAGTAAACAAATTTTCCTAATCTTTCTGTTCAAGCGCCATCTAC”, the figure is 0.941 RPM ratio (pull-down/input); as for “GATGATTGTTCTCCCAGCTGATGAATTTCTGCAATCGAGTAAACAAATTTTCCTAATCTTTCTGTTCAAGCGCCATCTAC”, 1.1 RPM ratio (pull-down/input). On to “GATGATTGTTCTCCCAGCTGATGAATTCAGTCTATCGAGTAAACAAATTTTCCTAATCTTTCTGTTCAAGCGCCATCTAC”, for which the binding signal is 0.905 RPM ratio (pull-down/input). The value for “GATGATTGTTCTCCCAGCTGATGAATTAATATTGTCGAGTAAACAAATTTTCCTAATCTTTCTGTTCAAGCGCCATCTAC” was 2.15 RPM ratio (pull-down/input); that for “GATGATTGTTCTCCCAGCTGATGAATTGTGCCTGTCGAGTAAACAAATTTTCCTAATCTTTCTGTTCAAGCGCCATCTAC” was 0.964 RPM ratio (pull-down/input). “GATGATTGTTCTCCCAGCTGATGAATTCGAAGGATCGAGTAAACAAATTTTCCTAATCTTTCTGTTCAAGCGCCATCTAC”: the binding signal is 0.845 RPM ratio (pull-down/input). As for “GATGATTGTTCTCCCAGCTGATGAATTGATGACTTCGAGTAAACAAATTTTCCTAATCTTTCTGTTCAAGCGCCATCTAC”, the binding signal was 0.994 RPM ratio (pull-down/input). The value for “GATGATTGTTCTCCCAGCTGATGAATTTCTAATATCGAGTAAACAAATTTTCCTAATCTTTCTGTTCAAGCGCCATCTAC” was 1.09 RPM ratio (pull-down/input); that for “GATGATTGTTCTCCCAGCTGATGAATTTTCTGTTTCGAGTAAACAAATTTTCCTAATCTTTCTGTTCAAGCGCCATCTAC” was 0.977 RPM ratio (pull-down/input). Take “GATGATTGTTCTCCCAGCTGATGAATTTGCTCGATCGAGTAAACAAATTTTCCTAATCTTTCTGTTCAAGCGCCATCTAC”: the binding signal was 0.994 RPM ratio (pull-down/input).

Consider “GATGATTGTTCTCCCAGCTGATGAATTAAGCTTATCGAGTAAACAAATTTTCCTAATCTTTCTGTTCAAGCGCCATCTAC”, for which the binding signal is 1.03 RPM ratio (pull-down/input). In the case of “GATGATTGTTCTCCCAGCTGATGAATTTACAACATCGAGTAAACAAATTTTCCTAATCTTTCTGTTCAAGCGCCATCTAC”, the binding signal is 1.67 RPM ratio (pull-down/input). The value for “GATGATTGTTCTCCCAGCTGATGAATTGTGTTTATCGAGTAAACAAATTTTCCTAATCTTTCTGTTCAAGCGCCATCTAC” was 2.92 RPM ratio (pull-down/input); that for “GATGATTGTTCTCCCAGCTGATGAATTAGTTATATCGAGTAAACAAATTTTCCTAATCTTTCTGTTCAAGCGCCATCTAC” was 1.07 RPM ratio (pull-down/input); that for “GATGATTGTTCTCCCAGCTGATGAATTTTACGTTTCGAGTAAACAAATTTTCCTAATCTTTCTGTTCAAGCGCCATCTAC” was 0.852 RPM ratio (pull-down/input).
